Measured values: PubChem BioAssay
For some assays here: Potency and affinity values are given separately. Calls of active or inactive are those of the source. Unless noted, how the calls were made is not given here.

Experiments:
[1] = antimalarial activity against Dd2 strain (AID 2302;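 active means growth inhibition above 50% at the single 2 µM test dose, taken to imply half-maximal potency below 2 µM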;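 further: 0% = DMSO untreated growth and 100% = chloroquine plus artemisinin killed control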); settings: P. falciparum Dd2 in RBCs, LDH growth readout, 72 h; at 2 µM; stronger effect = higher value
[2] = human hepatoma cell viability loss – ATP luminescence, cytotoxicity control for P. falciparum antimalarial project, primary screen (AID 2303;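 active means inhibition above 50%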;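 further: 0% = DMSO wells and 100% = digitonin-killed cells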); settings: HepG2 viability, 24-48 h, at 10 µM, stronger effect = higher value
[3] = target: L-lactate dehydrogenase (Plasmodium falciparum (isolate CDC / Honduras)) (UniProt Q27743); assay: PfLDH activity inhibition – cell lysate, 3D7 strain, counter-screen for P. falciparum growth inhibition project (AID 2304);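 further: 0% = vehicle and 100% = reference inhibitor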; settings: P. falciparum 3D7 crude extract, LDH APAD/NBT absorbance; at 2 µM; stronger effect = higher value
L-lactate dehydrogenase (Plasmodium falciparum (isolate CDC / Honduras)), sequence (Q27743 whole entry, looked up): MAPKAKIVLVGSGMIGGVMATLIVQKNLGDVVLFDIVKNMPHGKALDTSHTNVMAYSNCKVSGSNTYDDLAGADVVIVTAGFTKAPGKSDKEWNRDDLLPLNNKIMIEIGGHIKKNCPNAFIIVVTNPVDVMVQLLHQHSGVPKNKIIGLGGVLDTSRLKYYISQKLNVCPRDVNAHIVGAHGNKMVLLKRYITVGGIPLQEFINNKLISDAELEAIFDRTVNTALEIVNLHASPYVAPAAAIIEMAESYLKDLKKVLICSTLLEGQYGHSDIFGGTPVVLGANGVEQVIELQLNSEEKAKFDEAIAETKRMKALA

[4] = inhibition of 3D7 malaria parasite growth – strain 3D7 (AID 2306);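 further: 0% = DMSO wells and 100% = chloroquine plus artemisinin control wells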; settings: P. falciparum 3D7 erythrocytic growth, LDH absorbance, 72 h; at 2 µM; stronger effect = higher value
[5] = target: Calcium-dependent protein kinase 1 (Plasmodium falciparum (isolate 3D7)) (UniProt P62344); assay: PfCDPK1 kinase inhibitors, biochemical, TCAMS library (AID 1159585; cut-off not given, nearly all actives have IC50 up to about 0.98 µM;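 further: inhibitors leave more ATP so luminescence rises with inhibition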); settings: recombinant PfCDPK1, Kinase-Glo ATP depletion luminescence
Calcium-dependent protein kinase 1 (Plasmodium falciparum (isolate 3D7)), sequence (P62344 whole entry, looked up): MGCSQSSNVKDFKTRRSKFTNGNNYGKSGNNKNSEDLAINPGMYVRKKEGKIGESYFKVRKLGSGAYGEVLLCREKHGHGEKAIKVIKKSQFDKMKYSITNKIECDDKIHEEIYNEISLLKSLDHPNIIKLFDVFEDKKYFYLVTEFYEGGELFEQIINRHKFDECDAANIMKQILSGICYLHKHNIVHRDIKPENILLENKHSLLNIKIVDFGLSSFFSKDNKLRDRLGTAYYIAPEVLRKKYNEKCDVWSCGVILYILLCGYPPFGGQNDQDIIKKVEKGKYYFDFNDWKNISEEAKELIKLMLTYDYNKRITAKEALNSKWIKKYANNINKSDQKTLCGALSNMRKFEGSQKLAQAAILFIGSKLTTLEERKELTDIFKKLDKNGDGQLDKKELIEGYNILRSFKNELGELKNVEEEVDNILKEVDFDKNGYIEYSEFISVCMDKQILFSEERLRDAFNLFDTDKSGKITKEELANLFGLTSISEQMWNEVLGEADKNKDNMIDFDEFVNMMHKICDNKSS

[6] = target: Plasmodium falciparum protein kinase 6 (PK6, PF3D7_1337100) (UniProt Q8IDW1); assay: PfPK6 kinase inhibitors, biochemical, TCAMS library (AID 1159586); settings: recombinant PfPK6, Kinase-Glo ATP depletion luminescence
Plasmodium falciparum protein kinase 6 (PK6, PF3D7_1337100), sequence (Q8IDW1 1-305): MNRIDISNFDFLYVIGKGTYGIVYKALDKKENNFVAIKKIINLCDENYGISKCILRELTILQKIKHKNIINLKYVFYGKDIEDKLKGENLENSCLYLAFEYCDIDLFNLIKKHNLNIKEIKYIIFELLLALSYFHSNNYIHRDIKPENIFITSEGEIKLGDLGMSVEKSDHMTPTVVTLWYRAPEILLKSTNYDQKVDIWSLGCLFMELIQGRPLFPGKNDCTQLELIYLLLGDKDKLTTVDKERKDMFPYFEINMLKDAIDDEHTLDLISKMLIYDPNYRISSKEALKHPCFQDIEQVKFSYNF

[7] = target: Protein kinase 7 (PK7), Plasmodium falciparum 3D7 (PF3D7_0213400) (UniProt Q7YTF7); assay: inhibition of Plasmodium PK7 catalytic activity – biochemical, TCAMS antimalarial set, Kinase-Glo luminescence (AID 1159587); settings: recombinant PfPK7, Kinase-Glo ATP depletion luminescence
Protein kinase 7 (PK7), Plasmodium falciparum 3D7 (PF3D7_0213400), sequence (Q7YTF7 1-343): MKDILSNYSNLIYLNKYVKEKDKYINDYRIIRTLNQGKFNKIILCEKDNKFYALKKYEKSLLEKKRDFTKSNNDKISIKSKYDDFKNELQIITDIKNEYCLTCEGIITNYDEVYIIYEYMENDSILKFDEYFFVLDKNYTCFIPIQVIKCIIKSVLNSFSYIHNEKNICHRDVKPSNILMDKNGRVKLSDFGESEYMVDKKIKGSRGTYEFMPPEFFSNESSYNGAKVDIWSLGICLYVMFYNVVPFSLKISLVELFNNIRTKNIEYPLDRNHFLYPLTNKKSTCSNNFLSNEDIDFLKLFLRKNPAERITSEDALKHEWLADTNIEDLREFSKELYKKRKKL

[8] = target: Calcium-dependent protein kinase 4 (Plasmodium falciparum (isolate 3D7)) (UniProt Q8IBS5); assay: PfCDPK4 kinase inhibitors, biochemical, TCAMS library (AID 1159588; cut-off not given, nearly all actives have IC50 up to about 0.91 µM); settings: recombinant PfCDPK4, Kinase-Glo ATP depletion luminescence
Calcium-dependent protein kinase 4 (Plasmodium falciparum (isolate 3D7)), sequence (Q8IBS5 whole entry, looked up): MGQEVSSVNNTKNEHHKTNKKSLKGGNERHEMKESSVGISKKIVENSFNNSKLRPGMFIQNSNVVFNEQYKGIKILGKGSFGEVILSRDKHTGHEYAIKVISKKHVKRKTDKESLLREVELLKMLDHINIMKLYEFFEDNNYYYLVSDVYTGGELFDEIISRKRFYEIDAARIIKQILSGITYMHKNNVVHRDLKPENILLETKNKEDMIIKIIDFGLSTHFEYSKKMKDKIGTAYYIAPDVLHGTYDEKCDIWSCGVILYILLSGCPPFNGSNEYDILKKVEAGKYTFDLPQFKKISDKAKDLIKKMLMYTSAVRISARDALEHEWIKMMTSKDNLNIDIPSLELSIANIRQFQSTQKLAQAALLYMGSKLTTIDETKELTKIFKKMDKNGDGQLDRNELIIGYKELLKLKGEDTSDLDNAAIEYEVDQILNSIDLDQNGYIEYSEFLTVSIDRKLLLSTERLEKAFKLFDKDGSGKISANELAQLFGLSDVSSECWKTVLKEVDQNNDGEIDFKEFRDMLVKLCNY

Cc1cccc2[nH]c(-c3ccc(-c4cccc(C(=O)NCCN5CCCC5)c4)s3)nc12
active: growth inhibition [4] 94%
inactive: growth inhibition [1] 2% | inhibition [2] 22% | inhibition [3] 4% | outcome [5] | outcome [6] | outcome [7] | outcome [8]

N#CC(c1ccc(Cl)cc1)c1ccc2c(C(F)(F)F)cc(C(F)(F)F)nc2n1 (stereo not given)
active: growth inhibition [1] 54% | inhibition [2] 68% | growth inhibition [4] 97%
inactive: inhibition [3] 1% | outcome [5] | outcome [6] | outcome [7] | outcome [8]

Cc1cccc2c3c([nH]c12)C1(CCN(CCc2ccccc2)CC1)NC(C(=O)NCc1ccccc1)C3 (stereo not given)
inactive: inhibition [2] 10% | inhibition [3] -9% | outcome [5] | outcome [6] | outcome [7] | outcome [8]
active: growth inhibition [1] 52% | growth inhibition [4] 86%

O=C(NC1CCN(Cc2ccc(Cl)cc2)CC1)c1cn(-c2ccccc2)nc1-c1cccnc1
active: growth inhibition [4] 93%
inactive: growth inhibition [1] 9% | inhibition [2] 13% | inhibition [3] -2% | outcome [5] | outcome [6] | outcome [7] | outcome [8]

CN1CCN(CCCSc2ccc3c(c2)ncn3-c2cc(OCc3ccccc3C(F)(F)F)c(C(N)=O)s2)CC1
active: growth inhibition [1] 86% | growth inhibition [4] 101%
inactive: inhibition [2] 28% | inhibition [3] 8% | outcome [5] | outcome [6] | outcome [7] | outcome [8]

CC(C)(C)Oc1ccc(CC2NC3(C(=O)N(Cc4ccc(C(C)(C)C)cc4)c4ccccc43)C3C(=O)N(c4ccc(Br)cc4)C(=O)C23)cc1 (stereo not given)
inactive: inhibition [2] 24% | inhibition [3] 0% | outcome [5] | outcome [6] | outcome [7] | outcome [8]
active: growth inhibition [1] 94% | growth inhibition [4] 94%

O[C@H]1[C@H](OCc2ccc(-c3ccccc3)cc2)CC[C@@H]1N1CCCCC1
inactive: inhibition [2] 9% | inhibition [3] 9% | outcome [5] | outcome [6] | outcome [7] | outcome [8]
active: growth inhibition [1] 101% | growth inhibition [4] 96%

COc1c(C2CCN(CCN3CCC(CNC(=O)c4ccc(-c5ccc(C#N)cc5)cc4)CC3)CC2)ccc2c1CCCC2
inactive: inhibition [3] 0% | outcome [5] | outcome [6] | outcome [7] | outcome [8]
active: growth inhibition [1] 100% | inhibition [2] 96% | growth inhibition [4] 100%

COC(=O)c1cccc(NC(=O)NC2CCN(c3ccnc(Nc4ccc(F)cc4)n3)C2)c1 (stereo not given)
active: growth inhibition [1] 83% | growth inhibition [4] 100%
inactive: inhibition [2] 5% | inhibition [3] 3% | outcome [5] | outcome [6] | outcome [7] | outcome [8]

CNCCNCc1cccc(-c2ccc(-c3nc4ccc(C(F)(F)F)cc4[nH]3)s2)c1
active: growth inhibition [1] 85% | growth inhibition [4] 98%
inactive: inhibition [2] 31% | inhibition [3] 4% | outcome [5] | outcome [6] | outcome [7] | outcome [8]

O=C(NCCCc1ccccc1)c1csc(C2CCCN(C(=O)c3ccc(O)c(-c4cccc5ccccc45)c3)C2)n1 (stereo not given)
inactive: inhibition [2] 3% | inhibition [3] -1% | outcome [5] | outcome [6] | outcome [7] | outcome [8]
active: growth inhibition [1] 98% | growth inhibition [4] 97%

CCOC(=O)C(CO)NC(=O)c1ccc([N+](=O)[O-])o1 (stereo not given)
inactive: growth inhibition [1] 2% | inhibition [2] -5% | inhibition [3] 8% | outcome [5] | outcome [6] | outcome [7] | outcome [8]
active: growth inhibition [4] 96%

COc1cccc(-c2cccc(-c3ccc(NC(=O)c4ccc([N+](=O)[O-])o4)cc3)n2)c1
inactive: inhibition [3] 6% | outcome [5] | outcome [6] | outcome [7] | outcome [8]
active: growth inhibition [1] 94% | inhibition [2] 98% | growth inhibition [4] 97%

Cc1ccc2oc3cc(-c4nn[nH]n4)ccc3c(=O)c2c1
active: growth inhibition [1] 96% | growth inhibition [4] 97%
inactive: inhibition [2] 2% | inhibition [3] -6% | outcome [5] | outcome [6] | outcome [7] | outcome [8]

CCCc1cc(Cc2cnc(N)nc2N)cc(CCC)c1OCCCCCC(=O)OCC
inactive: growth inhibition [1] -3% | inhibition [2] 12% | inhibition [3] -1% | outcome [5] | outcome [6] | outcome [7] | outcome [8]
active: growth inhibition [4] 95%

O=C(Nc1ccc(-c2cccc(-c3nc4ccc(C(F)(F)F)cc4[nH]3)c2)cc1)Nc1ccc(F)c(F)c1F
inactive: inhibition [3] 1% | outcome [5] | outcome [6] | outcome [7] | outcome [8]
active: growth inhibition [1] 85% | inhibition [2] 58% | growth inhibition [4] 99%

Cc1ncc([N+](=O)[O-])n1CCOC(=O)NC(Nc1ccc(Br)cc1)C(Cl)(Cl)Cl (stereo not given)
active: growth inhibition [1] 102% | growth inhibition [4] 99%
inactive: inhibition [2] 0% | inhibition [3] 5% | outcome [5] | outcome [6] | outcome [7] | outcome [8]

COc1ccc(C2CCN(CCCCNC(=O)c3ccc(NC(=O)c4ccc(Cl)cc4)cc3)CC2)cc1Cl
active: growth inhibition [1] 75% | growth inhibition [4] 97%
inactive: inhibition [2] 28% | inhibition [3] 4% | outcome [5] | outcome [6] | outcome [7] | outcome [8]

c1ccc2c(NCCCCCCCNc3ccnc4ccccc34)ccnc2c1
inactive: inhibition [3] 1% | outcome [5] | outcome [6] | outcome [7] | outcome [8]
active: growth inhibition [1] 94% | inhibition [2] 91% | growth inhibition [4] 101%

COc1c(C2CCN(CCCCNC(=O)c3ccc(NC(=O)c4ccc(C#N)cc4)cc3)CC2)ccc2c1CCCC2
inactive: inhibition [3] 1% | outcome [5] | outcome [6] | outcome [7] | outcome [8]
active: growth inhibition [1] 100% | inhibition [2] 81% | growth inhibition [4] 97%

CN1CCCN(Cc2cccc(-c3cccc(NC(=O)c4ccc(C#N)cc4)c3)c2)CC1
active: growth inhibition [4] 89%
inactive: growth inhibition [1] 4% | inhibition [2] 7% | inhibition [3] 1% | outcome [5] | outcome [6] | outcome [7] | outcome [8]

Cc1sc(N2CCN(C)CC2)nc1C(=O)Nc1ccc(F)cc1C(F)(F)F
inactive: inhibition [2] 7% | inhibition [3] 4% | outcome [5] | outcome [6] | outcome [7] | outcome [8]
active: growth inhibition [1] 63% | growth inhibition [4] 92%

CC(=O)Nc1ncc(C(=O)Nc2cccc(-c3cccc(-c4nc5ccc(C(F)(F)F)cc5[nH]4)c3)c2)s1
active: growth inhibition [1] 99% | inhibition [2] 76% | growth inhibition [4] 101%
inactive: inhibition [3] 3% | outcome [5] | outcome [6] | outcome [7] | outcome [8]

Cn1ncc2c3c(CCN4CCC(NCc5ccc6c(c5)NC(=O)CO6)CC4)c(Cl)cnc3ccc21
active: growth inhibition [1] 92% | growth inhibition [4] 101%
inactive: inhibition [2] 18% | inhibition [3] -2% | outcome [5] | outcome [6] | outcome [7] | outcome [8]

CC(=O)Nc1ccc(CN2CCN(C(c3ccc(F)cc3)c3ccc(F)cc3)CC2)cc1
inactive: inhibition [2] 4% | inhibition [3] 0% | outcome [5] | outcome [6] | outcome [7] | outcome [8]
active: growth inhibition [1] 79% | growth inhibition [4] 93%

Cn1nccc1C(=O)NCCNCc1cccc(-c2cccc(-c3nc4ccc(F)cc4[nH]3)c2)c1
active: growth inhibition [4] 100%
inactive: growth inhibition [1] 7% | inhibition [2] 38% | inhibition [3] 0% | outcome [5] | outcome [6] | outcome [7] | outcome [8]

COc1ccc(CNC2Cc3ccccc3C2)cc1-c1ccc(S(=O)(=O)NCc2ccccc2)s1
inactive: growth inhibition [1] 25% | inhibition [2] 22% | inhibition [3] 4% | outcome [5] | outcome [6] | outcome [7] | outcome [8]
active: growth inhibition [4] 97%

Fc1cccc(Nc2nc(NCc3ccc(OCc4ccccc4)cc3)nc(Nc3cccc(F)c3)n2)c1
inactive: growth inhibition [1] 14% | inhibition [2] 5% | inhibition [3] 1% | outcome [5] | outcome [6] | outcome [7] | outcome [8]
active: growth inhibition [4] 84%

Oc1ccc2nc(Nc3ccccc3)nc(NCCc3ccccc3)c2c1
inactive: inhibition [2] 20% | inhibition [3] -6% | outcome [5] | outcome [6] | outcome [7] | outcome [8]
active: growth inhibition [1] 100% | growth inhibition [4] 100%

O=C1c2ccccc2-n2c1nc1ccccc1c2=O
inactive: inhibition [2] 9% | inhibition [3] 4% | outcome [5] | outcome [6] | outcome [7] | outcome [8]
active: growth inhibition [1] 80% | growth inhibition [4] 93%

O=C(N[C@@H]1C[C@H]1c1ccccc1)N(CCCn1ccnc1)Cc1csc(-c2ccc(CNCc3ccccc3)cc2)n1
inactive: growth inhibition [1] 20% | inhibition [2] 6% | inhibition [3] 2% | outcome [5] | outcome [6] | outcome [7] | outcome [8]
active: growth inhibition [4] 96%

O=C(Nc1ccc(-c2nc3ccccc3[nH]2)cc1)C1CCN(Cc2ccc(F)cc2)CC1
inactive: inhibition [2] 13% | inhibition [3] 1% | outcome [5] | outcome [6] | outcome [7] | outcome [8]
active: growth inhibition [1] 91% | growth inhibition [4] 102%

CCCCCCCn1c2c(c(=N)c3c1CCC3)CCCC2
active: growth inhibition [1] 98% | growth inhibition [4] 98%
inactive: inhibition [2] 46% | inhibition [3] 1% | outcome [5] | outcome [6] | outcome [7] | outcome [8]

CN1CCN(CCCN(Cc2csc(-c3ccc(CNCc4ccccc4)cc3)n2)S(=O)(=O)c2ccc(F)cc2)CC1
inactive: inhibition [2] 21% | inhibition [3] 3% | outcome [5] | outcome [6] | outcome [7] | outcome [8]
active: growth inhibition [1] 80% | growth inhibition [4] 101%

Cc1cccc2[nH]c(-c3ccc(-c4cccc(CN5CCC(N)C5)c4)s3)nc12 (stereo not given)
inactive: inhibition [2] 16% | inhibition [3] 1% | outcome [5] | outcome [6] | outcome [7] | outcome [8]
active: growth inhibition [1] 78% | growth inhibition [4] 95%

O=C(Cc1cccc(OCCCN(Cc2cccc(C(F)(F)F)c2Cl)CC(c2ccccc2)c2ccccc2)c1)NCc1ccco1
inactive: inhibition [2] 2% | inhibition [3] -6% | outcome [5] | outcome [6] | outcome [7] | outcome [8]
active: growth inhibition [1] 84% | growth inhibition [4] 94%

NC(N)=NN=Cc1ccc2ccc3ccccc3c2c1
inactive: inhibition [2] 34% | inhibition [3] 5% | outcome [5] | outcome [6] | outcome [7] | outcome [8]
active: growth inhibition [1] 89% | growth inhibition [4] 101%

COc1cc2nc(N3CCC(NC(=O)c4cccc(N(C)C)c4)CC3)nc(N)c2cc1OC
inactive: growth inhibition [1] 0% | inhibition [2] 6% | inhibition [3] 1% | outcome [5] | outcome [6] | outcome [7] | outcome [8]
active: growth inhibition [4] 98%

COc1ccc2nccc([C@@H](O)CN3CCC(NCc4cc5oc(=O)n(C)c5cc4F)CC3)c2c1
inactive: inhibition [2] -3% | inhibition [3] -2% | outcome [5] | outcome [6] | outcome [7] | outcome [8]
active: growth inhibition [1] 72% | growth inhibition [4] 99%

O=C(NCCN1CCOCC1)c1ccc(CNC(=O)c2ccc(O)c(-c3ccc(Cl)c(Cl)c3)c2)cc1
active: growth inhibition [1] 55% | growth inhibition [4] 87%
inactive: inhibition [2] 3% | inhibition [3] -1% | outcome [5] | outcome [6] | outcome [7] | outcome [8]
